Calls of active or inactive are those of the source.
Columns and labels:
[1] = E. coli DRC41 culture turbidity changes, primary screen, E. coli filamentation inducer project, strain DRC41, OD650, 48 h (AID 1152);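 also: E. coli MC1000 strain DRC41 lacking acrAB efflux pump and sulA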; conditions: E. coli DRC41 (acrAB sulA), higher = more signal, called active from +8 up or from −8 down
[2] = small-molecule binders of probe aLefty1, primary screen, biochemical, small-molecule microarray, 635/667 nm fluorescence (AID 1153); conditions: higher = more signal;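 also: score merges spot fluorescence with signal-to-noise ratio from the scanned slide images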
[3] = PSAC antagonists in infected red cells, primary screen, cell-based, P. falciparum Indochina, OD700, 1 h (AID 1154); conditions: P. falciparum Indochina infected RBC osmotic lysis, higher = more signal, called active from +8 up or from −8 down
[4] = PSAC antagonists in infected red cells, primary screen, cell-based, P. falciparum Indochina, OD700, 2 h (AID 1155);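 also: lysis reports solute entry through the parasite surface anion channel PSAC; channel blockers reduce lysis of infected cells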; conditions: P. falciparum Indochina infected erythrocytes, osmotic lysis OD700; higher = more signal, called active from +8 up or from −8 down
[5] = osmotic lysis modulators in infected erythrocytes, primary screen, PSAC antagonist project, cell-based, P. falciparum Indochina, OD700, 3 h (AID 1156); conditions: higher = more signal, called active from +8 up or from −8 down
[6] = PSAC antagonists in infected red cells, primary screen, cell-based, P. falciparum Indochina, OD700, 18 h (AID 1157); conditions: P. falciparum Indochina infected erythrocytes, osmotic lysis OD700, 18 h; higher = more signal, called active from +8 up or from −8 down
[7] = modulators of S6 phosphorylation in cells, primary screen, cell-based, A549, cytoblot, luminescence, serum-stimulated (AID 1158); conditions: A549 phospho-S6 cytoblot, 5 h, higher = more signal;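 also: serum-stimulated A549 lung adenocarcinoma cells; signal is phosphorylated S6 detected by cytoblot immunostaining with HRP secondary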
[8] = target: NADPH oxidase 2 (Homo sapiens) (UniProt P04839); test: NOX2-dependent H2O2 signal modulators, primary screen, NOX inhibitor project, cell-based, HEK293-NOX2, PMA-stimulated, Amplex Red fluorescence (AID 1159); conditions: 45 min, higher = more signal, called active from +8 up or from −8 down; also: test concentration not given here
[9] = target: NADPH oxidase 4 (Homo sapiens) (UniProt Q9NPH5); test: NOX4-dependent H2O2 signal modulators, primary screen, NOX inhibitor project, cell-based, HEK293-NOX4, tetracycline-induced, Amplex Red fluorescence (AID 1160); conditions: 45 min, higher = more signal, called active from +8 up or from −8 down
[10] = target: NADPH oxidase 5 (Homo sapiens) (UniProt Q96PH1); test: NOX5-dependent H2O2 signal modulators, primary screen, NOX inhibitor project, cell-based, HEK293-NOX5, Amplex Red fluorescence (AID 1161); conditions: HEK293-NOX5, ionomycin, 45 min, higher = more signal
Sequence of NADPH oxidase 5 (Homo sapiens) (Q96PH1 whole entry, looked up): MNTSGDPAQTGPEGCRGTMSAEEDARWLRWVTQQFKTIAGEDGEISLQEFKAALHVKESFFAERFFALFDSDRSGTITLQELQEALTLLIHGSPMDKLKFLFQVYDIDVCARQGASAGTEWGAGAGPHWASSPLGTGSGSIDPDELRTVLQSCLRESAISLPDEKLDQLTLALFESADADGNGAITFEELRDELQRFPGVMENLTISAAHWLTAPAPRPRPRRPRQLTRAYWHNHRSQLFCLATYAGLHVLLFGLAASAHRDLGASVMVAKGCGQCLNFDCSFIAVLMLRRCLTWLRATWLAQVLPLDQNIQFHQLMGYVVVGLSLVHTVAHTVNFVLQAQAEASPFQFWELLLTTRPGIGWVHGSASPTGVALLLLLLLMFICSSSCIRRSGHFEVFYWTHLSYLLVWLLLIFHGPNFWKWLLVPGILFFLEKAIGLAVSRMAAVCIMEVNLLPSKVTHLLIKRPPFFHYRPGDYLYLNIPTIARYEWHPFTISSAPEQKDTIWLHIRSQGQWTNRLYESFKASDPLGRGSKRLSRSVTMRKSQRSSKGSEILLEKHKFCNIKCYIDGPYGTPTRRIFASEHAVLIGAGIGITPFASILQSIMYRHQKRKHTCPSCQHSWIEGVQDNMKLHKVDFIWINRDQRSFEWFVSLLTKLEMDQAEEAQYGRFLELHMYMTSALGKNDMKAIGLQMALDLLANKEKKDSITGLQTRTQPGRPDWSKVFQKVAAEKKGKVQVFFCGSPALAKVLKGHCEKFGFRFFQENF

Sequence of NADPH oxidase 4 (Homo sapiens) (Q9NPH5 whole entry, looked up): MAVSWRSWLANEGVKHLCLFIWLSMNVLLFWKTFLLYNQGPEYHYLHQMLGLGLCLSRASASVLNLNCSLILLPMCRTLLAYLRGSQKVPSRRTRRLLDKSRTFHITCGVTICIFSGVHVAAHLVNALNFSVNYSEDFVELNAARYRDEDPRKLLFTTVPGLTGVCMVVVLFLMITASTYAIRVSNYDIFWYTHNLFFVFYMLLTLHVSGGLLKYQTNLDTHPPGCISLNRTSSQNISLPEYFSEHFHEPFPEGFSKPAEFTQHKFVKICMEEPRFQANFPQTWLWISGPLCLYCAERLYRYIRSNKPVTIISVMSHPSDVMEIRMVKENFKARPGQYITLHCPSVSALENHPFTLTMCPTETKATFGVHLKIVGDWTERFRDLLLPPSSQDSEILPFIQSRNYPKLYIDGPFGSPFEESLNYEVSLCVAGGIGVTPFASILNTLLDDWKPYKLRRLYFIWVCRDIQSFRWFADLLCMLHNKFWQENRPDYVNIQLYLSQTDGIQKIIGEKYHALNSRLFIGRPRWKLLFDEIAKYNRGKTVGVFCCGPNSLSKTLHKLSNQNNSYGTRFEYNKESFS
Sequence of NADPH oxidase 2 (Homo sapiens) (P04839 whole entry, looked up): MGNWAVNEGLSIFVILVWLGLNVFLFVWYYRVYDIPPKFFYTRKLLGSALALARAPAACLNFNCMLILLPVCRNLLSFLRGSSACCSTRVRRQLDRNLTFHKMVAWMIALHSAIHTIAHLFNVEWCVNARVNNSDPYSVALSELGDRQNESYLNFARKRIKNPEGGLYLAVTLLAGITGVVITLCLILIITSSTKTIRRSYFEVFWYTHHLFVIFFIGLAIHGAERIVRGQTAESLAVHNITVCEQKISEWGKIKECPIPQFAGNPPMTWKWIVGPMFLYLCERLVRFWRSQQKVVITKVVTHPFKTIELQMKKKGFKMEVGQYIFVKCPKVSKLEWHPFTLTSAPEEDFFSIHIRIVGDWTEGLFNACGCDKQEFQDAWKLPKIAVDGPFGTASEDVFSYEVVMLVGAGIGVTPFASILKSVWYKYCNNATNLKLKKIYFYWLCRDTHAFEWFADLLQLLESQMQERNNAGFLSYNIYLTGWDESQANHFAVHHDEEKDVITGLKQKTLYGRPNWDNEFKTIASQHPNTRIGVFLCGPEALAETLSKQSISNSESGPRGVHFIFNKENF

CCCCCCc1nc(C2CC2)cc2c1[Si](C(C)C)(C(C)C)O[C@H]2c1ccccc1
z-score [1]: -1.27 (inactive)
composite z-score [2]: -0.23
z-score [3]: 0.0479 (inactive)
z-score [4]: -0.0357 (inactive)
z-score [5]: 0.453 (inactive)
z-score [6]: -0.11 (inactive)
z-score [7]: -0.653
z-score [8]: -3.31 (inactive)
z-score [9]: -0.00134 (inactive)
z-score [10]: -1.77

[N-]=[N+]=NCc1ccccc1C[C@]1(C(N)=O)N=C(c2ccc(OCCCO)cc2)O[C@H]1c1ccccc1
z-score [1]: 1.06 (inactive)
composite z-score [2]: -0.227
z-score [3]: 21 (active)
z-score [4]: 3.55 (inactive)
z-score [5]: 0.0533 (inactive)
z-score [6]: 0.913 (inactive)
z-score [7]: 0.349
z-score [8]: -3.27 (inactive)
z-score [9]: -0.839 (inactive)
z-score [10]: -1.95

CC(C)N1CC=CC23O[C@@H]4C=CCOC(=O)[C@@H]4[C@H]2C(=O)N(CCCO)[C@@H]3C1=O (stereo not given in full)
z-score [1]: 2.97 (inactive)
composite z-score [2]: -0.14
z-score [3]: 1.08 (inactive)
z-score [4]: 0.0983 (inactive)
z-score [5]: 0.976 (inactive)
z-score [6]: -0.137 (inactive)
z-score [7]: 1.89
z-score [8]: 0.0484 (inactive)
z-score [9]: -1.52 (inactive)
z-score [10]: -1.36

O=C1O[C@H](c2ccccc2)[C@H](c2ccccc2)N2[C@H]1[C@@H](C(=O)Nc1nc3ccccc3s1)[C@]1(C(=O)Nc3ccccc31)[C@H]2c1ccc(OCCO)cc1
z-score [1]: -0.222 (inactive)
composite z-score [2]: -0.0099
z-score [3]: 3.55 (inactive)
z-score [4]: 2.95 (inactive)
z-score [5]: 0.458 (inactive)
z-score [6]: 2.31 (inactive)
z-score [7]: -0.357
z-score [8]: 0.499 (inactive)
z-score [9]: 0.4 (inactive)
z-score [10]: 0.992

COCCOC(=O)N1C(=O)[C@@]2(c3cc(C#CC4=CCCCC4)ccc31)[C@H](C(=O)N1CCCCCCC1)[C@H]1C(=O)O[C@H](c3ccccc3)[C@H](c3ccccc3)N1[C@@H]2c1ccc(O)cc1
z-score [1]: 1.63 (inactive)
composite z-score [2]: 0.93
z-score [3]: -0.43 (inactive)
z-score [4]: -1.2 (inactive)
z-score [5]: -1.27 (inactive)
z-score [6]: -1.96 (inactive)
z-score [7]: 2.44
z-score [8]: 0.67 (inactive)
z-score [9]: 0.257 (inactive)
z-score [10]: 0.871

COC(=O)[C@@]1(Cc2ccccc2N=[N+]=[N-])N=C(c2ccc(OCCCO)cc2)O[C@H]1c1ccccc1N=[N+]=[N-]
z-score [1]: 1.24 (inactive)
composite z-score [2]: 0.373
z-score [3]: 24.9 (active)
z-score [4]: 13.3 (active)
z-score [5]: 0.531 (inactive)
z-score [6]: 3.93 (inactive)
z-score [7]: 0.342
z-score [8]: -1.58 (inactive)
z-score [9]: 0.802 (inactive)
z-score [10]: -0.833

C=CCNC(=O)[C@H]1[C@@H]2C(=O)O[C@@H](c3ccccc3)[C@@H](c3ccccc3)N2[C@@H](c2ccc(O)cc2)[C@]12C(=O)N(C(=O)OCCOC)c1ccccc12
z-score [1]: -0.0476 (inactive)
composite z-score [2]: -0.514
z-score [3]: 1.97 (inactive)
z-score [4]: 0.481 (inactive)
z-score [5]: 1.77 (inactive)
z-score [6]: 0.148 (inactive)
z-score [7]: -0.233
z-score [8]: 0.974 (inactive)
z-score [9]: -0.168 (inactive)
z-score [10]: 0.605

N#Cc1ccc(NN2C(C(O)c3ccc(F)cc3)C=CC3C(=O)N(c4ccccc4)C(=O)C32)cc1 (stereo not given)
z-score [1]: -0.922 (inactive)
composite z-score [2]: 1.03
z-score [3]: 8.09 (active)
z-score [4]: 1.4 (inactive)
z-score [5]: 1.36 (inactive)
z-score [6]: 1.29 (inactive)
z-score [7]: -0.491
z-score [8]: -1.33 (inactive)
z-score [9]: -4.55 (inactive)
z-score [10]: -2.9

Cc1ccc(S[C@]2(C(=O)O)CC(=O)N(Cc3cc(C(F)(F)F)cc(C(F)(F)F)c3)[C@@H]2c2ccc(CO)cc2)cc1
z-score [1]: -1.21 (inactive)
composite z-score [2]: -0.239
z-score [3]: 2.76 (inactive)
z-score [4]: 1.01 (inactive)
z-score [5]: 1.44 (inactive)
z-score [6]: 0.769 (inactive)
z-score [7]: -0.482
z-score [8]: 0.86 (inactive)
z-score [9]: -0.271 (inactive)
z-score [10]: 0.0502

COc1ccc([Si](C)(C)[C@@H]2[C@@H](CC(=O)N3Cc4ccccc4C[C@H]3CO)O[C@]3(C(=O)N(Cc4cccc(N5C(=O)c6cccc7cccc5c67)c4)c4ccccc43)[C@H]2C)cc1
z-score [1]: -0.721 (inactive)
composite z-score [2]: -0.0601
z-score [3]: 2.4 (inactive)
z-score [4]: 0.963 (inactive)
z-score [5]: -0.369 (inactive)
z-score [6]: 0.376 (inactive)
z-score [7]: 0.015
z-score [8]: -0.579 (inactive)
z-score [9]: 0.668 (inactive)
z-score [10]: 2.34

COCCOC(=O)N1C(=O)[C@@]2(c3ccccc31)[C@H](C(=O)N1CCN(c3ncccn3)CC1)[C@H]1C(=O)O[C@H](c3ccccc3)[C@H](c3ccccc3)N1[C@@H]2c1ccc(O)cc1
z-score [1]: 0.81 (inactive)
composite z-score [2]: 0.0661
z-score [3]: 1.78 (inactive)
z-score [4]: 0.672 (inactive)
z-score [5]: 0.481 (inactive)
z-score [6]: 0.261 (inactive)
z-score [7]: 0.0481
z-score [8]: 1.25 (inactive)
z-score [9]: -0.0154 (inactive)
z-score [10]: 2.19

C[N+](C)(C)CCCC[C@@H]1NC(=O)[C@H]2C[C@@H](C(=O)NCCCCCCN)[C@@H](c3ccc(O)cc3)N2C1=O
z-score [1]: 0.429 (inactive)
composite z-score [2]: 0.284
z-score [3]: 0.625 (inactive)
z-score [4]: 0.328 (inactive)
z-score [5]: -2.08 (inactive)
z-score [6]: 0.326 (inactive)
z-score [7]: 0.191
z-score [8]: 0.00341 (inactive)
z-score [9]: -1.73 (inactive)
z-score [10]: 0.273

COC(=O)c1c2oc(c1C(=O)OC)C(=O)N(Cc1ccccc1)Cc1cn(nn1)C[C@H](Cc1ccccc1)NC(=O)N[C@H](CO)CC2
z-score [1]: 0.959 (inactive)
composite z-score [2]: -0.0942
z-score [3]: 1.67 (inactive)
z-score [4]: 0.393 (inactive)
z-score [5]: -0.252 (inactive)
z-score [6]: 0.213 (inactive)
z-score [7]: 1.18
z-score [8]: -1.13 (inactive)
z-score [9]: 1.06 (inactive)
z-score [10]: -0.397
